Molecules are shown by their SMILES. Among all 2,200 compounds or so, about 1,700 (77%) were called active.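 Rule for the calls: active = mean inhibition across replicate wells exceeding the computed hit threshold (cut at about 13% in these data); inactive = the rest.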 So high a share suggests a set chosen from earlier hits. The list is a sample of the results.

Here are results for five compounds from PubChem BioAssay AID651674 (The Scripps Research Institute Molecular Screening Center, 2012).

The target of the test is Hepatocyte nuclear factor 4-alpha (Homo sapiens) (UniProt P41235). The test is described as follows: blockers of HNF4 self-association – biochemical, split-luciferase complementation, luminescence, counter-screen for ABHD5-PLIN5 interaction inhibitor project (AID 651674).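 Note: light from luciferase halves that rejoin when HNF4 fusion proteins dimerize; 0% = DMSO only wells and the 100% control is not given.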 Particulars: HNF4 dimerization, at 4 µM, hits give high values. For orientation: A counterscreen serves to expose hits that act by an unwanted route or on another target.
Hepatocyte nuclear factor 4-alpha (Homo sapiens), sequence (P41235 whole entry, looked up, the tested form may be a part): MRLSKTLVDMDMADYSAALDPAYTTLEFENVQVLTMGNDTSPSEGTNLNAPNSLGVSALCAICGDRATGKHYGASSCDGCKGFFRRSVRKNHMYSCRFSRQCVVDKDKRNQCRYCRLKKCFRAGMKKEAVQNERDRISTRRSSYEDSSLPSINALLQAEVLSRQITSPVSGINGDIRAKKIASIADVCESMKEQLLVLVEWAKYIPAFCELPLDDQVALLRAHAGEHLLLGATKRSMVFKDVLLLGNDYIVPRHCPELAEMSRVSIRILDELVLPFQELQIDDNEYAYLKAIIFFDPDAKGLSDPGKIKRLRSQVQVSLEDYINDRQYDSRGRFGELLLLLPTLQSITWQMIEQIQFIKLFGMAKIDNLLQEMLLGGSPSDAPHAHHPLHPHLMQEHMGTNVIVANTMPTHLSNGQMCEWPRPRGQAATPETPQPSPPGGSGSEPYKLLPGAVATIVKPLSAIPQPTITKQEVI
As usually defined, the inhibition is the drop in the measured response relative to a control, in per cent. In the case of `Cc1cccc(N2C(=O)NC(=O)/C(=C\c3cnn(-c4ccccc4)c3)C2=O)c1`, the inhibition is 68.7% (active).
The result for `CN(C)CC1Oc2ccccc2OC1(O)c1ccccc1` (stereo not given) reads 104% (active).
The result for `CCc1nnc(NS(=O)(=O)c2ccc(N=Cc3c(O)n(-c4ccccc4)c(=O)[nH]c3=O)cc2)s1` reads 33.6% (active); that for `COc1ccc(CN2C(=O)NC(=O)/C(=C\c3ccc(OC)c(OC)c3OC)C2=O)cc1`, 31.3% (active).
The result for `CCOC(=O)[C@]12Cc3ccccc3[C@H]1N(C1CCCCC1)C(=O)c1cc(OC)ccc12` reads 27.9% (active).
